Source: PubChem (The Scripps Research Institute Molecular Screening Center)
Shown are actives, neighbours in structure and some others; about 3.5% of the full set was active somewhere.
MITF inh: inhibitors of human MITF; AlphaScreen MITF homodimerization, bead proximity signal; inhibition, % at 2.6 µM; hit rate 0.91% among 650,000; in the data active means inhibition above about 50%
TEAD-YAP inh: TEAD-YAP interaction inhibition | HEK-TIYL cells, TEAD-Gal4/YAP UAS-luciferase luminescence | inhibition, % at 9.12 µM | hit rate 1.4% among 640,000; in the data active means inhibition above about 32%
FBW7 act: activators of human E3 ligase FBW7 | AlphaScreen FBW7–phospho-cyclin E peptide binding, activator screen | normalized activity (activation), % at 26.1 µM | Q969H0 | hit rate 0.13% among 650,000; in the data active means normalized activity above about 1.9%;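 further: purified mutant Fbw7 with reduced substrate affinity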
Target sequence (Q969H0 whole entry, looked up): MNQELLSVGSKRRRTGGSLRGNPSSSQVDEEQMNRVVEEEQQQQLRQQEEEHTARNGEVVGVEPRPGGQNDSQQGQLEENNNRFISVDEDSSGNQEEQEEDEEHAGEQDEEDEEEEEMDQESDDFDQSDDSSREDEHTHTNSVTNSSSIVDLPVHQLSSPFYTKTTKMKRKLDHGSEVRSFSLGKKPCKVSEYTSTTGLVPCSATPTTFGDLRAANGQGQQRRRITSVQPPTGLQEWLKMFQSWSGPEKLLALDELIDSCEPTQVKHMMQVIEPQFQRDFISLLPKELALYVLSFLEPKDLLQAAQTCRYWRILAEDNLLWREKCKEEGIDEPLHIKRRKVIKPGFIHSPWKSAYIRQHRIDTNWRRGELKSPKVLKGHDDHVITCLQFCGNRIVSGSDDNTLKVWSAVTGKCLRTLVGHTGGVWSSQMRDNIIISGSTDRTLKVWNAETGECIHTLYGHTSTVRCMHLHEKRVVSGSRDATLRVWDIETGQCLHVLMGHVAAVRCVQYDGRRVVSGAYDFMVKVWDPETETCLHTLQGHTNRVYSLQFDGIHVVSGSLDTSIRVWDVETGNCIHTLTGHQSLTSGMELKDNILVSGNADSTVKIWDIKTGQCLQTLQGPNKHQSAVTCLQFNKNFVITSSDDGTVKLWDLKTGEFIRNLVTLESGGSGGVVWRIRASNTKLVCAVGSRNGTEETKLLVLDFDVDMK
GPR151 activ: activates the human receptor GPR151; Q8TDV0; PathHunter beta-arrestin GPR151 cells, luminescence; activation, % at 11.2 µM; hit rate 1% among 650,000; AID 1508602; in the data active means activation above about 4.9%
Large screens that a line does not name were inactive.

C#Cc1cccc(C(=O)N2CCc3c(C(=O)NCCC(C)C)c(OC)cc(=O)n3CC2)c1	none
COc1cc(C(=O)Nc2nc(-c3ccccn3)cs2)cc(OC)c1OC	TEAD-YAP inh 73.3
O=C1C=CC(=O)N1CCCCCCN1C(=O)C=CC1=O	TEAD-YAP inh 41
O=C(Nc1cccc(Cl)c1N1CCN(CCc2ccccc2)CC1)c1ccc(Br)o1	GPR151 activ 22.8
CC(C)NC(=O)[C@@H]1C[C@H](NCc2ccncc2)CN1C/C=C/c1ccccc1	none
Cc1c(C(=O)Nc2cccc(Cl)c2)nnn1-c1ccccc1F	none
Cc1[nH]c2c(NS(=O)(=O)c3ccc4oc(=O)ccc4c3)cccc2c1C	none
COc1ccc(CCNC(=O)CSc2nc3ccccc3c(=O)n2CCc2ccc(OC)c(OC)c2)cc1OC	none
COc1ccc(NC(=O)CCc2c(C)nc3nc[nH]n3c2=O)cc1OC	none
CC(=O)CC1OC(=O)C(Oc2ccccc2)=C1Br (stereo unspecified)	none
CCOC(=O)c1cc2c3c(c1)C1C=CCC1C(c1ccc(F)cc1)N3CC1CC=CC21 (stereo unspecified)	none
NC(=O)c1ccc(NC(=O)Nc2ccc(Cl)c(Cl)c2)cc1	none
CCN(c1ccccc1)c1ncnc(N)c1[N+](=O)[O-]	TEAD-YAP inh 52.3
CC(=O)c1ccc(S(=O)(=O)N(C)CC(=O)/C=C2/N(C)c3ccccc3C2(C)C)cc1	TEAD-YAP inh 38.5
COc1ccc(C(=O)N/N=C(\C)CC(=O)NCc2ccco2)cc1	none
COc1ccc(C(=O)[C@@H]2[C@@H](c3cccc(Br)c3)C(C#N)(C#N)[C@H]3C=Cc4ccccc4N23)cc1	TEAD-YAP inh 64.2
Cc1ccc(Nc2nnc(SCC(=O)N3CCOCC3)s2)cc1	none
Cc1cccc(OCCCCN2CCNCC2)c1	none
COc1ccc(CCNC(=O)c2ccc3c(c2)CC(c2nc4ccc(-c5ccnc(N)n5)cc4[nH]2)CO3)cc1 (stereo unspecified)	TEAD-YAP inh 41.1, FBW7 act 5.8
C=CCOc1ccc(C2c3c(oc4ccc(C)cc4c3=O)C(=O)N2CCOC)cc1OCC (stereo unspecified)	none
Cc1c(C=Nc2ccc3c(c2)OCCO3)c2ccccc2n1C	none
O=C1CCCC2=C1C(c1ccncc1)Nc1ccc(C(=O)c3ccccc3)cc1N2 (stereo unspecified)	none
CS(=O)(=O)Nc1ccc(-c2cnc3cccc(Nc4cc(-c5ccccc5)ccn4)c3c2)cc1	FBW7 act 2.4
NC(=O)c1ccc(-c2nc(N)c3ncn(-c4ccsc4)c3n2)cc1	TEAD-YAP inh 58
CCOC(=O)c1ccc(NC(=O)c2cccc(Oc3ccccc3)c2)cc1	TEAD-YAP inh 48
Cc1oc(-c2cccs2)nc1CSCC(=O)N1CCCC1	none
CNc1nc2cc([N+](=O)[O-])c([N+](=O)[O-])cc2nc1NC	TEAD-YAP inh 57
Cc1ccc(/C=C2\CS/C(=C\c3ccc(C)o3)C2=O)o1	MITF inh 66.8
CC(C)C[C@@H]1NC(=O)[C@@H]2C[C@H](NCc3cc(F)ccc3F)CN2C1=O	none
Nc1ccc(C(=O)Nc2cccc(O)c2)cc1	TEAD-YAP inh 59
CNC(=O)c1cc(F)ccc1Nc1cc(Nc2ccc3c(c2)NC(=O)C3)ncc1C(F)(F)F	TEAD-YAP inh 39
CCN(CC)c1nc(Nc2ccc(N3CCOCC3)cc2)nc(Nc2ccc(-n3ccnc3)cc2)n1	TEAD-YAP inh 65
COc1cccc(-c2cnn3c(N4CCCCC4CCO)ccnc23)c1 (stereo unspecified)	none
O=C(NCc1cccnc1)c1ccc(C#Cc2ccccc2)o1	TEAD-YAP inh 99
CCCNC(=O)c1ccc(N2CCOCC2)c([N+](=O)[O-])c1	none
Cc1[nH]n(-c2ccccc2)c(=O)c1/C=N/NC(=O)CNc1ccc2ccccc2c1	none
Cc1cc(C2C(C#N)=C(N)N(c3ccccc3Cl)C3=C2C(=O)CCC3)c(C)s1 (stereo unspecified)	none
COc1ccc(/C=C/C(=O)NCCCN2CCC(N(C)C3CCCCC3C)CC2)cc1 (stereo unspecified)	none
C=CCN1C=C/C(=C\C=C(C#N)C#N)c2ccccc21	MITF inh 68.4
CCC(C)(C)c1ccc(OCCOCC[n+]2ccccc2)c(C(C)(C)CC)c1	TEAD-YAP inh 77.2
COc1cc(S(=O)(=O)Nc2cc(OC)c(Cl)cc2OC)ccc1Cl	TEAD-YAP inh 50.1
O=C1CCCC2=C1C(c1cccc([N+](=O)[O-])c1)Nc1ccc(C(=O)c3ccccc3)cc1N2 (stereo unspecified)	TEAD-YAP inh 54
CNC(=O)c1ccccc1Nc1cc(Nc2ccc(C(=O)N3CC[C@H](O)C3)cc2OC)ncc1C(F)(F)F	TEAD-YAP inh 33
O=C(NCC1CCC2(CCN(Cc3cccc(OCCO)c3)CC2)O1)C1CCCO1 (stereo unspecified)	none
CCN(CC)c1nc(Nc2ccccc2)nc(Nc2nc3ccccc3n2C)n1	none
Cc1cc(C(C#N)c2ccc(Cl)cc2Cl)n2ncnc2n1 (stereo unspecified)	none
OCC1CCCN1c1nc(NCCc2ccc(O)cc2)c2ncn(-c3ccsc3)c2n1 (stereo unspecified)	none
CNS(=O)(=O)c1ccc(N/C=C(\C#N)c2nc3ccccc3o2)cc1	none
